This is an account of results in PubChem BioAssay (NCI).

Test systems include NCI-H23 lung; NCI-H226 lung; NCI-H322M lung; HOP-62 NSCLC; NCI-H460 lung; HOP-92 NSCLC; NCI-H522 lung; A549/ATCC NSCLC; 786-0 renal; COLO 205 colon.
Common to all, as to assay: NCI-60 one-dose screen, 48 h (100 = growth as untreated, 0 = no growth, -100 = all killed)
Settings in all cases: 10 µM unless noted

About 83,000 compounds went through this panel and 20% of them were active in at least one assay; those are over-represented in the sample as a whole.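 48-hour exposure, single concentration, 96-well plates; percent growth endpoint where 0 means no net growth. Active: below 10.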 Values without a mark were called inactive. Active and inactive are the calls of the source.

In the case of `CCCCCCCCCCCCNC(c1ccccc1)C(O)c1ccccc1` (stereo not given), the growth in the assay on NCI-H23 lung is 78.7%; with NCI-H226 lung, 103%; in the assay on NCI-H322M lung, 88.2%; in the assay on HOP-62 NSCLC, 90.3%; in the assay on NCI-H460 lung it was 93.4%; with HOP-92 NSCLC it was 80.7%. The growth with NCI-H522 lung is 69.1%; with A549/ATCC NSCLC, 84.7%; in the assay with 786-0 renal it was 79.3%; in the assay on COLO 205 colon it was -30.7% (active).

As to `Cn1cc(-c2csc(-c3cn(CCCCN4CCCCC4)c4ccccc34)n2)c2cccnc21`, the growth is 42.7% in the assay on NCI-H23 lung; 68.2% with NCI-H226 lung; 88.2% in the assay with NCI-H322M lung; 51.6% in the assay with HOP-62 NSCLC; -44.9% (active) in the assay with NCI-H460 lung; 46.3% in the assay on HOP-92 NSCLC. Moreover, the growth with NCI-H522 lung is 48%; in the assay with A549/ATCC NSCLC, -47.1% (active); with 786-0 renal, -85.1% (active); with COLO 205 colon it was -73.7% (active).

Regarding `O=C(O)C1C(C(=O)O)C2(Cl)C(Cl)=C(Cl)C1(Cl)C2(Cl)Cl.[Hg]` (stereo not given), the growth with NCI-H23 lung was 90.7%; with NCI-H226 lung, 106%; in the assay on NCI-H322M lung, 107%; with HOP-62 NSCLC, 103%; in the assay on NCI-H460 lung it was 98.8%; with HOP-92 NSCLC, 127%. The growth with NCI-H522 lung was -50.2% (active); in the assay with A549/ATCC NSCLC, 85%; in the assay with 786-0 renal it was 88%; in the assay on COLO 205 colon, 103%.

Turning to `O=NN1CCCc2cccc(O)c21`, the growth in the assay with NCI-H23 lung is -6.22% (active); with NCI-H226 lung it was 76.5%; in the assay on NCI-H322M lung it was 41.8%; with HOP-62 NSCLC, 31.9%; in the assay with NCI-H460 lung, 4.79% (active); in the assay on HOP-92 NSCLC, 71.6%. The growth is -21.7% (active) in the assay on NCI-H522 lung, 37.6% in the assay on A549/ATCC NSCLC, 27.2% in the assay on 786-0 renal and 94% in the assay on COLO 205 colon.

As to `Cc1ccc(C(=O)NCCCOc2ccc(N)cc2Cl)cc1S(=O)(=O)F`, the growth in the assay with NCI-H23 lung is 98.9%; in the assay on NCI-H226 lung, 89%; with NCI-H322M lung it was 87.2%; in the assay with HOP-62 NSCLC, 89.1%; in the assay with NCI-H460 lung, 102%; in the assay on HOP-92 NSCLC, 96.6%. In addition, the growth was 73.5% with NCI-H522 lung, 90.1% with A549/ATCC NSCLC, 86% with 786-0 renal and 105% with COLO 205 colon.

For `CC[C@H](C)[C@H](NC(=O)NC(C)(C)C)C(=O)N(C)[C@H](C[C@@H](OC(C)=O)c1nc(C(=O)N[C@@H](Cc2ccccc2)C[C@H](C)C(=O)OC)cs1)C(C)C`, the growth with NCI-H23 lung was 24.1%; with NCI-H226 lung, 16.3%; with NCI-H322M lung, 44.4%; in the assay with HOP-62 NSCLC it was 12.4%; with NCI-H460 lung, 1.65% (active); with HOP-92 NSCLC, 17.3%. Moreover, the growth is 14.4% with NCI-H522 lung, 19.1% with A549/ATCC NSCLC, -7.51% (active) in the assay on 786-0 renal and -53.8% (active) with COLO 205 colon.

`CC(=O)OC1C(OC/C2=C/C3[C@@H](C(C)C)CC=C(C)[C@@H]3CC(OC(=O)/C=C/c3cn(C)cn3)[C@]3(C)C=C[C@@]2(O)O3)OCC(O)C1O` (stereo not given in full): the growth in the assay with NCI-H23 lung is 18.2%; with NCI-H226 lung, 63.5%; in the assay on NCI-H322M lung it was 17.4%; with HOP-62 NSCLC it was 8.78% (active); with NCI-H460 lung, 9.03% (active); with HOP-92 NSCLC it was 35.3%. For the same compound, the growth is 0.4% (active) in the assay with NCI-H522 lung, 27.9% with A549/ATCC NSCLC, 15.9% in the assay on 786-0 renal and -24.9% (active) in the assay on COLO 205 colon.

With `COc1cc2ncnc(Nc3ccc(F)c(Cl)c3)c2cc1OCC(=O)N1CCN(C)CC1`, the growth in the assay with NCI-H23 lung is 98.1%; with NCI-H226 lung it was 102%; with NCI-H322M lung, 26.6%; with HOP-62 NSCLC, 96.9%; with NCI-H460 lung, 104%; in the assay on HOP-92 NSCLC it was 75.1%. For the same compound, the growth with NCI-H522 lung was 39.2%; in the assay with A549/ATCC NSCLC, 76.9%; in the assay on 786-0 renal, 70.9%; in the assay with COLO 205 colon, 104%.

Regarding `O=P1(NCCCl)OCCCN1CCCl` (stereo not given), the growth is 107% in the assay with NCI-H23 lung; 109% in the assay on NCI-H226 lung; 106% in the assay with NCI-H322M lung; 108% with HOP-62 NSCLC; 109% in the assay with NCI-H460 lung; 97.4% with HOP-92 NSCLC. The growth with NCI-H522 lung was 99.5%; with A549/ATCC NSCLC, 121%; in the assay with 786-0 renal, 93.5%; with COLO 205 colon, 112%.

For the compound `C[C@]12CCc3nc(Nc4ccccc4F)sc3C1=CC[C@@H]1[C@@H]2CC[C@]2(C)C(=O)CC[C@@H]12`, the growth was 77.7% in the assay with NCI-H23 lung; 85.9% with NCI-H226 lung; 86.5% with NCI-H322M lung; 87.2% in the assay with HOP-62 NSCLC; 60.3% in the assay on NCI-H460 lung; 116% with HOP-92 NSCLC. The growth is 79.1% in the assay with NCI-H522 lung, 76.7% in the assay on A549/ATCC NSCLC, 38.5% with 786-0 renal and 75.7% in the assay with COLO 205 colon.

In the case of `CC1(C)N=C(N)N=C(N)N1c1cccc(CCCCc2ccc(Cl)c(S(=O)(=O)F)c2)c1`, the growth is 28.4% in the assay with NCI-H23 lung; 57.1% in the assay with NCI-H226 lung; 54.9% with NCI-H322M lung; 33.6% with HOP-62 NSCLC; 21.4% in the assay on NCI-H460 lung; 41.3% in the assay on HOP-92 NSCLC. The growth was -9.62% (active) in the assay on NCI-H522 lung, 10.6% in the assay with A549/ATCC NSCLC, 5.96% (active) with 786-0 renal and 72.7% with COLO 205 colon.
